# Experimental data as given in the supplement of paper PMC3334620.
# In all, about 33,000 sequences were measured (“E-score (-0.5 to 0.5)”: median about -0.01, highest 2% from about 0.26 on). Only a selection was taken, and the highest values are over-represented in it overall.
# Molecular target: Ste12 (UniProt P13574)
# Experiment: PBM E-score (8-mer binding enrichment) (E-score (-0.5 to 0.5)); higher = stronger / more preferred TF binding
# Settings: protein concentration: 200 nM; construct: GST-DNA-binding domain
# Method in brief: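 Yeast transcription factors carrying a GST tag, as full-length proteins or DNA-binding domains, were produced by PURExpress in vitro transcription/translation. About 100-200 nM protein was applied to universal all-10-mer Agilent arrays, double-stranded by primer extension on fresh or once-stripped slides. Bound protein was detected with fluorescent anti-GST, and scans were normalised with masliner. The Universal PBM Analysis Suite gave each ungapped eight-base word, pooled with its reverse complement, an E-score, a modified Wilcoxon-Mann-Whitney statistic.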
# UniProt P13574, sequence (P13574 whole entry): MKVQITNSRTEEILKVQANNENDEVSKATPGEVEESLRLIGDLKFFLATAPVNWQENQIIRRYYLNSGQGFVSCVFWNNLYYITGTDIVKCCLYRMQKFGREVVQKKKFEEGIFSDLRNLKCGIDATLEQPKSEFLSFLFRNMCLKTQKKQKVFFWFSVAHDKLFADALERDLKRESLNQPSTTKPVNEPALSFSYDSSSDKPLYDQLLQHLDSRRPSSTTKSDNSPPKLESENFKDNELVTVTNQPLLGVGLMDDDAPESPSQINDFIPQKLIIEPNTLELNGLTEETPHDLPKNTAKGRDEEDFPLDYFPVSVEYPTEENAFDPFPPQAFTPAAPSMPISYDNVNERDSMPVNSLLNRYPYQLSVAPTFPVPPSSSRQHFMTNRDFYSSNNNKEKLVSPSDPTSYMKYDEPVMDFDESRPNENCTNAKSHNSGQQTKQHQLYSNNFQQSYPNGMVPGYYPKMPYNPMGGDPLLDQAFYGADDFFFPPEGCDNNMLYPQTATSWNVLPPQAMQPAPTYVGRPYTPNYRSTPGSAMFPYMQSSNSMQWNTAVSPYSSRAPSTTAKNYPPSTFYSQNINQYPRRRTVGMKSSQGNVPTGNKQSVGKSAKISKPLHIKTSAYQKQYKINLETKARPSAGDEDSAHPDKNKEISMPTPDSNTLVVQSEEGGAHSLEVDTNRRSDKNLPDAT
row,Sequence,PBM E-score
1,GCCAGGTA,-0.127
2,CGTGTTGC,0.0401
3,CAACACGC,-0.247
4,GAATAAGC,-0.0403
5,ATAACCAG,-0.0264
6,ACATCTAA,0.114
7,AATGTAAT,0.187
8,CAACGAAA,0.13
9,GCCTGAAC,-0.209
10,ACGATTGA,0.158
11,GAATTTCA,-0.0538
12,TGTGAAAA,0.216
13,AGGAGGGC,-0.081
14,AACAGAGT,0.173
15,ACGTCAAA,0.0313
16,CGCCAAAA,0.227
17,AAGTTTTA,0.287
18,ATAGAGCC,-0.0936
19,GAACCCGA,-0.0553
20,AACTTATC,0.0734
21,ACCCACCC,0.314
22,AAACACTG,0.248
23,CAAACCGA,0.0295
24,AGGCCTAG,-0.218
25,CGCCGCCC,0.239

row,Sequence,PBM E-score
1,ACAAGAAT,0.137
2,ACAAAAAA,0.311
3,GATAAATA,0.215
4,ATCAACTG,-0.112
5,AAATATTC,0.14
6,ATTGAGAA,0.277
7,ATCTCAAG,0.0665
8,CGTTTCAC,0.453
9,GCGATGCA,-0.234
10,GGGGTTTA,0.00666
11,AAAGTCGC,0.282
12,CGTTTTGC,0.197
13,ATTCGAAG,-0.0567
14,GGTTGAGA,-0.103
15,CAAATATA,0.0746
16,AAATTTAG,0.169
17,AAACACTC,0.288
18,CGTAGAAA,-0.0538
19,AAACATAA,0.306
20,ATAATACA,0.318
21,GTCGCGAA,-0.0274
22,CTATTTAA,0.194
23,CATGGTTC,0.19
24,ATCCCCGC,0.249
25,GGAGTAGA,-0.0759

row,Sequence,PBM E-score
1,ATGAAAAC,0.349
2,TAAAACAA,0.261
3,ACTTGAAT,0.0108
4,ATGGAAAA,0.186
5,GTTAAAAC,0.174
6,GCGGGGTA,0.143
7,TACCTACA,-0.0205
8,ATGAATGG,0.33
9,TATAACAA,0.215
10,GAACCGGA,-0.0365
11,CAAAATTG,0.0598
12,TAAAAGCA,0.172
13,GAAAAAGA,0.241
14,CTTGAGTA,-0.208
15,GCGTAGCA,0.0572
16,CGCTTGCC,-0.062
17,AATCCAGC,-0.221
18,CCTGAAAG,-0.179
19,AAAATGAC,0.121
20,AAACAAAG,0.233
21,AAAAAGAC,0.153
22,AGGAGGGA,-0.0567
23,AGAAAGTA,0.138
24,GAACTCCC,0.0278
25,TTAGGAAA,0.292

row,Sequence,PBM E-score
1,AGACTGCT,0.0365
2,AAAATTGT,0.225
3,ACGGCAAG,0.0378
4,ATTTTCCC,0.173
5,CTGTTTCA,0.484
6,TTATATAA,0.176
7,AAGCCCCA,-0.237
8,ACTAATAT,0.288
9,AAAAAGCA,0.108
10,GGTCCTTA,0.0224
11,GCTTTAAA,0.155
12,ATCCCCTA,-0.0687
13,AGTAGGCG,-0.256
14,TATGAAAA,0.152
15,AATAAGAG,0.0566
16,ATAATTTG,0.212
17,ATCAATTA,0.289
18,AAAAAAAC,0.331
19,TGCTCACA,-0.148
20,GCACAAAA,0.165
21,ATGGCCGC,-0.0598
22,AGTTTGCG,0.122
23,CAAATTTA,0.217
24,AGGAGCGC,-0.0491
25,CAGTTTAC,-0.053

row,Sequence,PBM E-score
1,AAACCCAA,0.349
2,ATGATACC,0.0159
3,ATTAAAAG,0.137
4,ATTATCCG,0.294
5,AGGGCGTG,-0.116
6,ATCCAAGA,0.136
7,ATTATTAC,0.269
8,CTGAAGGA,-0.0367
9,CAAAAGCG,0.14
10,ATCTCAGC,-0.112
11,AAATTTGA,0.123
12,ATATTTTA,0.235
13,CAAAAACA,0.153
14,AGTATAAA,0.228
15,CCCTGAGG,-0.213
16,ACGATCGA,-0.106
17,AAGCCTTG,-0.00117
18,ACATAAAA,0.17
19,ATGATAAT,0.13
20,ATGTTTGG,0.151
21,GCCTGAAA,0.273
22,CGTTATAA,0.143
23,CCGGCTCC,-0.0246
24,AAAACGGT,0.152
25,CTACCAAA,0.0171

row,Sequence,PBM E-score
1,TAATGATA,0.272
2,ACGTTACA,0.164
3,CAAAGTCG,0.0234
4,CAATGATA,0.074
5,ATAATACC,0.161
6,AGTTTTGA,0.148
7,GGTGGGGA,0.318
8,GGCACTTA,-0.157
9,ATTGTTAG,0.0697
10,CGCGGGTA,0.0349
11,AGGCTTCG,-0.158
12,AACAAACA,0.269
13,ACCTGCCA,-0.121
14,ACATACAC,0.0702
15,TCAAACCA,0.278
16,CAATACAA,0.294
17,CCAATATA,-0.103
18,AAACAATA,0.274
19,GAAAAGCA,0.0143
20,TGAAAACA,0.162
21,ACATTTAG,-0.0629
22,CGGTACTA,-0.0556
23,CAAACTAA,0.265
24,GGCAAGAA,0.0412
25,ATATAAAT,0.279

row,Sequence,PBM E-score
1,AATGTTTG,0.0124
2,TCCCCACA,-0.0875
3,AGGCGAAG,-0.178
4,CGATACAA,0.0267
5,CCGCCCCA,0.417
6,AACAACGC,0.111
7,ATCAAACA,0.27
8,CTTCACCC,0.0896
9,GAGCGATC,-0.105
10,AAGCCCCG,0.0304
11,CATTTTAC,0.254
12,CAGTGAAA,0.197
13,AGGGAGGC,-0.122
14,ACGTGAAC,-0.226
15,TATGGAAA,0.292
16,GAGAGTAA,0.142
17,GCGAAGAC,-0.141
18,CTGAAAAA,0.0763
19,GAGGTTAA,0.0122
20,AACTGTAT,0.134
21,GCATCCGA,-0.0885
22,CTGGTCGA,-0.196
23,AACTTATT,0.333
24,AACAGTAT,0.108
25,AAGCTGGA,-0.0676

row,Sequence,PBM E-score
1,GGCTGAAA,0.27
2,CCTAATGA,0.13
3,CTTAGCAC,-0.0994
4,AATTTTCA,0.165
5,AATAAAAT,0.183
6,ACGCGAGC,-0.151
7,CGTTTTAA,0.319
8,ACAACTGA,0.293
9,AAATTCTC,0.105
10,TGAAACCA,0.438
11,GAATGAGA,-0.00579
12,TGTTTCAA,0.484
13,CCTATTCC,0.0843
14,CCCCTCCA,0.246
15,CAGCTGCG,-0.0692
16,TAAACATA,0.218
17,GGTGAAAA,0.0914
18,CACTTCAG,-0.198
19,GTAATTTA,0.223
20,TTCAAGAA,0.247
21,CTAACAGA,0.153
22,ACGCTCGG,-0.0861
23,CGGAAAAG,0.0439
24,CGTGGCGC,-0.1
25,TCTTTGAA,0.161

row,Sequence,PBM E-score
1,CTCAACGA,-0.137
2,ACCCACCT,0.0687
3,GGTCCAGA,-0.0878
4,CTTTTCAA,0.221
5,AATAATAC,0.198
6,AATCTTAT,0.0186
7,ATTGAAAC,0.398
8,TGTCACAA,0.3
9,CGTTTGAA,0.265
10,AGGGGCGG,0.452
11,GATAAACC,0.0557
12,ACCTCCCA,-0.187
13,ACCGCGCT,-0.16
14,AAAGTTTA,0.199
15,GAAGGTTA,-0.115
16,ATAAATAG,0.0906
17,CTGTATCA,0.207
18,CTAAAAGA,0.0876
19,GATTCGAA,0.277
20,ATAGTCAT,-0.141
21,AAAACCTC,0.207
22,TAAGCTCA,-0.18
23,ATCTAAAT,0.172
24,ATGGGAAT,-0.202
25,CAGTTTCA,0.374

row,Sequence,PBM E-score
1,GTTTTTGA,0.236
2,AAAACCGA,0.115
3,GTGTGAAC,0.169
4,ACCCCACC,0.373
5,AACACTCG,0.0544
6,CAACCTAA,0.0543
7,CCAATCCA,-0.0476
8,AGGTTGGA,0.114
9,GGTAACAA,0.264
10,TAACGATA,0.138
11,AAATGAAG,0.257
12,AAGAAACG,0.148
13,AAACGTGA,0.312
14,CACATAGA,-0.0651
15,GGATGAAA,0.395
16,AGAGTTCA,-0.222
17,CCGCCCCC,-0.00614
18,AAACATGT,0.301
19,GATTCGAC,0.12
20,ATTTATTC,0.121
21,CAAGACTG,-0.101
22,AGTTACAA,0.157
23,TCAAGGCA,-0.169
24,ATGATACA,0.294
25,CGTTCGCA,-0.119

row,Sequence,PBM E-score
1,TCTGAAAA,0.12
2,AACAAATA,0.341
3,AAAACATC,0.301
4,AAATTTCA,0.0583
5,CTCCCCTC,0.28
6,CGCATGAC,-0.0101
7,CTTTAAAG,-0.0155
8,TCCGCCCA,-0.107
9,TACTCCCA,0.056
10,CACTCGCC,-0.0182
11,CAACTTAA,0.0143
12,AGTCCATC,-0.306
13,AAAAAGAA,0.289
14,ACTAAGAG,-0.0255
15,CAATGTGC,-0.133
16,CAGTGGGC,-0.199
17,AACGTTTA,0.00807
18,CGAGGTAC,-0.0522
19,TCTGAACA,0.0453
20,CTTGTTGC,0.00409
21,AATTAAAT,0.156
22,ACCTTCTC,0.0171
23,CATGAGCG,-0.0776
24,ACGGAGTG,-0.043
25,ATACACAA,0.283

row,Sequence,PBM E-score
1,GAATCTGA,-0.0846
2,GGCGTGGA,-0.0873
3,GTCTCAAA,0.218
4,CGCAGGCA,-0.062
5,ACGTCTCA,0.274
6,ATGCGCAC,0.0144
7,AACAAAAT,0.11
8,CTCAAGCA,-0.0187
9,ACAAAAAC,0.201
10,GGAAAACC,0.0776
11,AGCGACTA,-0.043
12,CTAACGAA,0.11
13,ACTTTTAA,0.164
14,AATTTTAC,0.251
15,CTGTGGTA,-0.0102
16,CCTCTTGC,0.0254
17,ATTGGGAA,0.0116
18,ATTAATAA,0.289
19,GCGATGAA,0.116
20,CGAGCCAG,-0.0693
21,GCATATCA,0.0522
22,CCCCATTA,-0.193
23,AGTGAAAC,0.394
24,CACCGCAC,-0.00376
25,CCGGTCTA,-0.191

row,Sequence,PBM E-score
1,AGTTTCAG,0.464
2,CTTCAAAA,0.191
3,TAACCCGA,-0.0489
4,CGTTTAGC,-0.0383
5,GGGTTTTA,0.217
6,ATTTAAAT,0.327
7,TAGGCGGA,-0.0248
8,AACCCTGA,0.305
9,ACTAGAAA,0.244
10,CCAAAAAA,0.251
11,GTGCGCAC,0.355
12,ACTTTGAC,-0.101
13,GTCGCTTA,-0.193
14,CCCTTAGC,-0.0617
15,GCTAACAA,-0.046
16,ATCTGCCC,-0.153
17,AATTTTAT,0.217
18,ACCGATGC,-0.0639
19,CTGATCAG,-0.0327
20,TCAAAACA,0.209
21,AAAACGAC,0.0623
22,AAGTTGAC,0.0703
23,CACGTTAC,0.0456
24,ACAAACAC,0.266
25,ATACGATC,0.157

row,Sequence,PBM E-score
1,GCACAGCA,-0.102
2,CTCAAACA,0.341
3,ACCATACG,-0.0611
4,CATAAGGC,-0.0753
5,TAAAAAAA,0.313
6,CTCTTTAC,0.0191
7,AAAATGCA,0.00439
8,AAATAAAT,0.169
9,TCCTGGCA,-0.0322
10,AATTTAAC,0.208
11,ATGATTGC,0.146
12,AAAGTCAA,0.189
13,CGCCCACC,0.139
14,ACCACCCG,-0.106
15,CCTGTTAC,0.151
16,CATATAAA,0.0963
17,CCCTGTTA,0.279
18,GTCCGGGA,0.0647
19,AGATGTGC,-0.154
